Results from PubChem BioAssay (NCI).
This is part of a sample that, as a whole, favours compounds with a hit. Of some 83,000 tested, about 20% had one in any assay.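 Percent growth is the endpoint: 0 to 100 indicates growth inhibition (40 means 60% inhibition), 0 means no net growth, and negative values indicate cell death.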 Calls of active or inactive are those of the source. The calls were made as follows: active = growth percent below 10; inactive = the rest.

Columns and labels:
Experiment in all cases: NCI-60 one-dose screen, 48 h (100 = growth as untreated, 0 = no growth, -100 = all killed)
Details in all cases: 10 µM unless noted
SR leukemia = tested on: SR leukemia
RPMI-8226 leukemia = tested on: RPMI-8226 leukemia
OVCAR-8 ovarian = tested on: OVCAR-8 ovarian
OVCAR-5 ovarian = tested on: OVCAR-5 ovarian
OVCAR-4 ovarian = tested on: OVCAR-4 ovarian
SK-OV-3 ovarian = tested on: SK-OV-3 ovarian
IGROV1 ovarian = tested on: IGROV1 ovarian
OVCAR-3 ovarian = tested on: OVCAR-3 ovarian
HS 578T breast = tested on: HS 578T breast
NCI/ADR-RES ovarian = tested on: NCI/ADR-RES ovarian
T-47D breast = tested on: T-47D breast
BT-549 breast = tested on: BT-549 breast
MDA-MB-435 melanoma = tested on: MDA-MB-435 melanoma
SW-620 colon = tested on: SW-620 colon
MCF7 breast = tested on: MCF7 breast
HCT-116 colon = tested on: HCT-116 colon
HCC-2998 colon = tested on: HCC-2998 colon
KM12 colon = tested on: KM12 colon

Measured: growth

O=C(Nc1ncc(Cc2cc(C(F)(F)F)ccc2Cl)s1)C(=S)N1CCOCC1
inactive: SR leukemia 92.1% | RPMI-8226 leukemia 81.9% | OVCAR-8 ovarian 95.2% | OVCAR-5 ovarian 94.7% | OVCAR-4 ovarian 84.5% | SK-OV-3 ovarian 92% | IGROV1 ovarian 84.3% | OVCAR-3 ovarian 105% | HS 578T breast 92.6% | NCI/ADR-RES ovarian 91.3% | T-47D breast 73.9% | BT-549 breast 99% | MDA-MB-435 melanoma 85.9% | SW-620 colon 93.2% | MCF7 breast 82% | HCT-116 colon 81.8% | HCC-2998 colon 101% | KM12 colon 97.7%

Nc1ncnc2c1N=C(c1ccc([N+](=O)[O-])cc1)CC(c1ccc3c(c1)OCO3)N2 (stereo not drawn)
inactive: SR leukemia 85.3% | RPMI-8226 leukemia 71.1% | OVCAR-8 ovarian 89.6% | OVCAR-5 ovarian 91.7% | OVCAR-4 ovarian 95.5% | SK-OV-3 ovarian 91.1% | IGROV1 ovarian 51.1% | OVCAR-3 ovarian 90.6% | HS 578T breast 80.7% | NCI/ADR-RES ovarian 77.6% | T-47D breast 93% | BT-549 breast 86.6% | MDA-MB-435 melanoma 94% | SW-620 colon 92% | MCF7 breast 72.7% | HCT-116 colon 83.3% | HCC-2998 colon 53.8% | KM12 colon 89.4%

C=CCNc1ccc2c3c(cccc13)C(=O)N(CC=C)C2=O
inactive: SR leukemia 74.8% | RPMI-8226 leukemia 95.2% | OVCAR-8 ovarian 96.3% | OVCAR-5 ovarian 92% | OVCAR-4 ovarian 110% | SK-OV-3 ovarian 103% | IGROV1 ovarian 88.7% | OVCAR-3 ovarian 107% | HS 578T breast 91.6% | NCI/ADR-RES ovarian 92.8% | T-47D breast 83% | BT-549 breast 98.4% | MDA-MB-435 melanoma 109% | SW-620 colon 108% | MCF7 breast 34% | HCT-116 colon 86.5% | HCC-2998 colon 106% | KM12 colon 101%

CCCCC/C=C/CCC(=O)N[C@H]1[C@H](Oc2c3cc4cc2Oc2ccc(cc2Cl)[C@@H](O[C@@H]2O[C@H](CO)[C@@H](O)[C@H](O)[C@H]2NC(C)=O)[C@@H]2NC(=O)[C@H](NC(=O)[C@@H]4NC(=O)[C@H]4NC(=O)[C@@H](Cc5ccc(c(Cl)c5)O3)NC(=O)[C@@H](N)c3ccc(O)c(c3)Oc3cc(O)cc4c3)c3ccc(O)c(c3)-c3c(O[C@H]4O[C@H](CO)[C@@H](O)[C@H](O)[C@@H]4O)cc(O)cc3[C@H](C(=O)O)NC2=O)O[C@H](CO)[C@H](O)[C@@H]1O
inactive: SR leukemia 95.5% | RPMI-8226 leukemia 120% | OVCAR-8 ovarian 101% | OVCAR-5 ovarian 114% | OVCAR-4 ovarian 110% | SK-OV-3 ovarian 111% | IGROV1 ovarian 101% | OVCAR-3 ovarian 104% | HS 578T breast 50.1% | NCI/ADR-RES ovarian 96.5% | T-47D breast 119% | BT-549 breast 107% | MDA-MB-435 melanoma 100% | SW-620 colon 102% | MCF7 breast 98.5% | HCT-116 colon 101% | HCC-2998 colon 101% | KM12 colon 111%

CSc1nc(CC(C)C)c(C#N)c(=O)n1C
inactive: SR leukemia 47.4% | RPMI-8226 leukemia 64.5% | OVCAR-8 ovarian 77.1% | OVCAR-5 ovarian 74.7% | OVCAR-4 ovarian 52.4% | SK-OV-3 ovarian 87.7% | IGROV1 ovarian 71.8% | OVCAR-3 ovarian 61.3% | HS 578T breast 58.4% | NCI/ADR-RES ovarian 72.5% | T-47D breast 33.4% | BT-549 breast 58.8% | MDA-MB-435 melanoma 65.8% | SW-620 colon 63.1% | MCF7 breast 38.7% | HCT-116 colon 60.4% | HCC-2998 colon 79.4% | KM12 colon 86.5%

O=C(/C=C/c1ccc([N+](=O)[O-])cc1)c1cccc(Nc2nc(Nc3ccccc3)nc(Nc3ccccc3)n2)c1
active: RPMI-8226 leukemia -60.2% | HCT-116 colon -11.9%
inactive: SR leukemia 55.8% | OVCAR-8 ovarian 70.5% | OVCAR-5 ovarian 74.7% | OVCAR-4 ovarian 79.8% | SK-OV-3 ovarian 81% | IGROV1 ovarian 52% | OVCAR-3 ovarian 72.6% | HS 578T breast 70.2% | NCI/ADR-RES ovarian 67.9% | T-47D breast 47.1% | BT-549 breast 87.7% | MDA-MB-435 melanoma 91.7% | SW-620 colon 67.6% | MCF7 breast 15.6% | HCC-2998 colon 46.1% | KM12 colon 81.1%

COc1ccc(Nc2nc(Nc3cc(C)[nH]n3)c3cc(OC)c(OC)cc3n2)cc1
active: SR leukemia 0.87% [20 µM] | RPMI-8226 leukemia -50.4% [20 µM] | OVCAR-8 ovarian -31.2% [20 µM] | OVCAR-5 ovarian -98% [20 µM] | OVCAR-4 ovarian -83.9% [20 µM] | SK-OV-3 ovarian -96.2% [20 µM] | IGROV1 ovarian -88.8% [20 µM] | OVCAR-3 ovarian -63.1% [20 µM] | HS 578T breast -63.1% [20 µM] | NCI/ADR-RES ovarian -63.7% [20 µM] | T-47D breast -52.1% [20 µM] | BT-549 breast -87.5% [20 µM] | MDA-MB-435 melanoma -97.5% [20 µM] | SW-620 colon -74.4% [20 µM] | MCF7 breast -71.4% [20 µM] | HCT-116 colon -54.4% [20 µM] | HCC-2998 colon -73.3% [20 µM] | KM12 colon -74% [20 µM]

CCOC(=O)c1c(N)sc2cc(O)ccc12
inactive: SR leukemia 93% | RPMI-8226 leukemia 110% | OVCAR-8 ovarian 100% | OVCAR-5 ovarian 100% | OVCAR-4 ovarian 108% | SK-OV-3 ovarian 111% | IGROV1 ovarian 97.1% | OVCAR-3 ovarian 97.9% | HS 578T breast 99.9% | NCI/ADR-RES ovarian 100% | T-47D breast 85.7% | BT-549 breast 93.3% | MDA-MB-435 melanoma 107% | SW-620 colon 117% | MCF7 breast 104% | HCT-116 colon 98.5% | HCC-2998 colon 111% | KM12 colon 89.1%

O=C1/C(=C/c2cccc([N+](=O)[O-])c2)COc2ccc(O)c(O)c21
inactive: OVCAR-4 ovarian 15.3% | SK-OV-3 ovarian 68.9%
active: SR leukemia 8.03% | RPMI-8226 leukemia -24.7% | OVCAR-8 ovarian 5.45% | OVCAR-5 ovarian -48.8% | IGROV1 ovarian -21.6% | OVCAR-3 ovarian -83.6% | HS 578T breast 6.86% | NCI/ADR-RES ovarian 9.52% | T-47D breast -16.8% | BT-549 breast -3.03% | MDA-MB-435 melanoma -33.4% | SW-620 colon -31.4% | MCF7 breast 1.76% | HCT-116 colon -74.8% | HCC-2998 colon -85.2% | KM12 colon -45.7%

N=C(N)c1ccc(-c2ccc(-c3ccc(Cl)cc3Cl)s2)nc1
active: SR leukemia 5.54% | RPMI-8226 leukemia 0.186% | SW-620 colon -63.6% | MCF7 breast -30.5% | HCT-116 colon -69.5% | HCC-2998 colon -33% | KM12 colon -31.5%
inactive: OVCAR-8 ovarian 36.2% | OVCAR-5 ovarian 80.2% | OVCAR-4 ovarian 98.2% | SK-OV-3 ovarian 91.3% | IGROV1 ovarian 50.6% | OVCAR-3 ovarian 64.4% | HS 578T breast 90.1% | NCI/ADR-RES ovarian 96.7% | T-47D breast 81.2% | BT-549 breast 105% | MDA-MB-435 melanoma 62.5%

Cc1nc2cccc(NCc3ccc(C(=O)NO)cc3)c2c(=O)n1-c1ccccc1
active: OVCAR-8 ovarian 3.81% | SK-OV-3 ovarian 4.52% | SW-620 colon 7.22% | HCT-116 colon -32.6%
inactive: SR leukemia 14.8% | RPMI-8226 leukemia 18.5% | OVCAR-5 ovarian 40% | OVCAR-4 ovarian 62.2% | IGROV1 ovarian 20.4% | OVCAR-3 ovarian 43.9% | HS 578T breast 56.8% | NCI/ADR-RES ovarian 19.2% | T-47D breast 17.5% | BT-549 breast 73.4% | MDA-MB-435 melanoma 27% | MCF7 breast 67.1% | HCC-2998 colon 86.3% | KM12 colon 29.8%

C=C1C(=O)O[C@H]2[C@H]1CC/C(COC(=O)NCc1ccc(Cn3c(=O)sn(CCCC)c3=O)cc1)=C\CC[C@@]1(C)O[C@@H]21
inactive: SR leukemia 17.2% | OVCAR-8 ovarian 65.4% | OVCAR-5 ovarian 71.9% | OVCAR-4 ovarian 29.2% | SK-OV-3 ovarian 107% | IGROV1 ovarian 36.4% | HS 578T breast 78.2% | NCI/ADR-RES ovarian 103% | T-47D breast 26.2% | BT-549 breast 53.3% | MDA-MB-435 melanoma 40.8% | HCC-2998 colon 97.7% | KM12 colon 101%
active: RPMI-8226 leukemia -15.8% | OVCAR-3 ovarian -28.6% | SW-620 colon -47% | MCF7 breast 7.24% | HCT-116 colon 3.34%

C#CC(F)(F)[C@]1(O)CCC2C3CCC4=CC(=O)CCC4=C3[C@@H](c3ccc(N(C)C)cc3)C[C@@]21C (stereo partly drawn)
inactive: SR leukemia 63.8% | RPMI-8226 leukemia 74.6% | OVCAR-8 ovarian 86.7% | OVCAR-5 ovarian 119% | OVCAR-4 ovarian 88.4% | SK-OV-3 ovarian 87.8% | IGROV1 ovarian 99% | OVCAR-3 ovarian 95.1% | HS 578T breast 89.1% | NCI/ADR-RES ovarian 94.6% | T-47D breast 44% | BT-549 breast 88.7% | MDA-MB-435 melanoma 103% | SW-620 colon 103% | MCF7 breast 57.8% | HCT-116 colon 71.2% | HCC-2998 colon 111% | KM12 colon 99.3%

O=C(Nc1ccc2[nH]ncc2c1)c1csc(Nc2ccccc2)n1
active: RPMI-8226 leukemia 7.99% | MDA-MB-435 melanoma -11.9%
inactive: SR leukemia 22.8% | OVCAR-8 ovarian 35.9% | OVCAR-5 ovarian 64.5% | OVCAR-4 ovarian 61.6% | SK-OV-3 ovarian 50.7% | IGROV1 ovarian 54.9% | OVCAR-3 ovarian 13.1% | HS 578T breast 38.3% | NCI/ADR-RES ovarian 16.5% | T-47D breast 37.1% | BT-549 breast 62% | SW-620 colon 21% | MCF7 breast 14.1% | HCT-116 colon 35.3% | HCC-2998 colon 62.5% | KM12 colon 27.7%

CCOC(=O)c1ccc2c(c1)[n+](=O)c(C(C)=O)c(C(F)(F)F)n2[O-]
inactive: SK-OV-3 ovarian 24.8%
active: SR leukemia -59.2% | RPMI-8226 leukemia 8.56% | OVCAR-8 ovarian -42.6% | OVCAR-5 ovarian -1.19% | OVCAR-4 ovarian -5.96% | IGROV1 ovarian -81.1% | OVCAR-3 ovarian -84.7% | HS 578T breast -23.9% | NCI/ADR-RES ovarian 6.85% | T-47D breast -26.1% | BT-549 breast -44.9% | MDA-MB-435 melanoma 2.85% | SW-620 colon -0.801% | MCF7 breast -6.41% | HCT-116 colon -38.9% | HCC-2998 colon -17.1% | KM12 colon -85.5%

COc1cc(CNC(=O)CCCC/C=C/C(C)C)ccc1OCc1cn(-c2ccc(C(F)(F)F)cc2)nn1
inactive: SR leukemia 70.4% | RPMI-8226 leukemia 53.4% | OVCAR-8 ovarian 41.1% | OVCAR-5 ovarian 96.6% | OVCAR-4 ovarian 98.6% | SK-OV-3 ovarian 91.3% | IGROV1 ovarian 58.7% | OVCAR-3 ovarian 107% | HS 578T breast 80.4% | NCI/ADR-RES ovarian 48.2% | T-47D breast 70.2% | BT-549 breast 84.5% | MDA-MB-435 melanoma 107% | SW-620 colon 41.3% | MCF7 breast 75.2% | HCC-2998 colon 94.8% | KM12 colon 81.2%
active: HCT-116 colon 2.97%
